According to PubChem BioAssay:
The source made the active and inactive calls.

How the values were obtained:
[1] = E. coli DRC41 culture turbidity changes, primary screen, E. coli filamentation inducer project, strain DRC41, OD650, 48 h (AID 1152);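 also: E. coli MC1000 strain DRC41 lacking acrAB efflux pump and sulA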; conditions: E. coli DRC41 (acrAB sulA), higher = more signal, called active from +8 up or from −8 down
[2] = small-molecule binders of probe aLefty1, primary screen, biochemical, small-molecule microarray, 635/667 nm fluorescence (AID 1153); conditions: higher = more signal;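 also: score merges spot fluorescence with signal-to-noise ratio from the scanned slide images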
[3] = PSAC antagonists in infected red cells, primary screen, cell-based, P. falciparum Indochina, OD700, 1 h (AID 1154); conditions: P. falciparum Indochina infected RBC osmotic lysis, higher = more signal, called active from +8 up or from −8 down
[4] = PSAC antagonists in infected red cells, primary screen, cell-based, P. falciparum Indochina, OD700, 2 h (AID 1155);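 also: lysis reports solute entry through the parasite surface anion channel PSAC; channel blockers reduce lysis of infected cells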; conditions: P. falciparum Indochina infected erythrocytes, osmotic lysis OD700; higher = more signal, called active from +8 up or from −8 down
[5] = osmotic lysis modulators in infected erythrocytes, primary screen, PSAC antagonist project, cell-based, P. falciparum Indochina, OD700, 3 h (AID 1156); conditions: higher = more signal, called active from +8 up or from −8 down
[6] = PSAC antagonists in infected red cells, primary screen, cell-based, P. falciparum Indochina, OD700, 18 h (AID 1157); conditions: P. falciparum Indochina infected erythrocytes, osmotic lysis OD700, 18 h; higher = more signal, called active from +8 up or from −8 down
[7] = modulators of S6 phosphorylation in cells, primary screen, cell-based, A549, cytoblot, luminescence, serum-stimulated (AID 1158); conditions: A549 phospho-S6 cytoblot, 5 h, higher = more signal;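 also: serum-stimulated A549 lung adenocarcinoma cells; signal is phosphorylated S6 detected by cytoblot immunostaining with HRP secondary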
[8] = biological target: NADPH oxidase 2 (Homo sapiens) (UniProt P04839); test: NOX2-dependent H2O2 signal modulators, primary screen, NOX inhibitor project, cell-based, HEK293-NOX2, PMA-stimulated, Amplex Red fluorescence (AID 1159); conditions: 45 min, higher = more signal, called active from +8 up or from −8 down; also: test concentration not given here
NADPH oxidase 2 (Homo sapiens), sequence (P04839 whole entry, looked up): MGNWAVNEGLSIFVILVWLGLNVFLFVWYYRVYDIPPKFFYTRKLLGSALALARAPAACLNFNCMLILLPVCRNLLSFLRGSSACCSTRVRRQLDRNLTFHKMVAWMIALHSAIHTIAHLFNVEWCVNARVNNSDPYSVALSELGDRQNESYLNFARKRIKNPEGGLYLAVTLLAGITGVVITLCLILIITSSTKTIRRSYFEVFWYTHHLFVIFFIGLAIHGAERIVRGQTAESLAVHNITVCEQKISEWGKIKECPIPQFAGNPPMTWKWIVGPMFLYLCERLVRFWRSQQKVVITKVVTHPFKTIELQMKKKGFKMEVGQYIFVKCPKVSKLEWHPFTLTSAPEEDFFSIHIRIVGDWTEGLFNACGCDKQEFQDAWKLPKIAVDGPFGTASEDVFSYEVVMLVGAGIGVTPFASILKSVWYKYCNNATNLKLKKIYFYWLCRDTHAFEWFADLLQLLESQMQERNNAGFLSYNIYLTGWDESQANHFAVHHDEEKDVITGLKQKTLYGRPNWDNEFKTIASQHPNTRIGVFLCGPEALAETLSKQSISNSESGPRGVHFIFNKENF

[9] = biological target: NADPH oxidase 4 (Homo sapiens) (UniProt Q9NPH5); test: NOX4-dependent H2O2 signal modulators, primary screen, NOX inhibitor project, cell-based, HEK293-NOX4, tetracycline-induced, Amplex Red fluorescence (AID 1160); conditions: 45 min, higher = more signal, called active from +8 up or from −8 down
NADPH oxidase 4 (Homo sapiens), sequence (Q9NPH5 whole entry, looked up): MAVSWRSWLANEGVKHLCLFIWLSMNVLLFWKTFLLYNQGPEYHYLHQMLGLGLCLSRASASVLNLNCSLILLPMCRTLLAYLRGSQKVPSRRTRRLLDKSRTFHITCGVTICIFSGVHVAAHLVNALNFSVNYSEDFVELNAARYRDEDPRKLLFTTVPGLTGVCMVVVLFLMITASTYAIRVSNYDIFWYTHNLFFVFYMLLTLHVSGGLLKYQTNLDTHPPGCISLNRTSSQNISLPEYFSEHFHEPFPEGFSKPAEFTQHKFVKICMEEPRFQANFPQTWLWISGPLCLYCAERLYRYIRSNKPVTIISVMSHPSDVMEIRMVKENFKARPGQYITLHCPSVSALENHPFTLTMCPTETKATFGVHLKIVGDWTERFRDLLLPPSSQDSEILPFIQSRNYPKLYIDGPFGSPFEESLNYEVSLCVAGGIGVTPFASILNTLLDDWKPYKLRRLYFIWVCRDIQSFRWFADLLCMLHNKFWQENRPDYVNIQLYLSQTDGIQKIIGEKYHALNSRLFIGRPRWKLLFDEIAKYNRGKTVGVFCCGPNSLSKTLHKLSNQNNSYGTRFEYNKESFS

[10] = biological target: NADPH oxidase 5 (Homo sapiens) (UniProt Q96PH1); test: NOX5-dependent H2O2 signal modulators, primary screen, NOX inhibitor project, cell-based, HEK293-NOX5, Amplex Red fluorescence (AID 1161); conditions: HEK293-NOX5, ionomycin, 45 min, higher = more signal
NADPH oxidase 5 (Homo sapiens), sequence (Q96PH1 whole entry, looked up): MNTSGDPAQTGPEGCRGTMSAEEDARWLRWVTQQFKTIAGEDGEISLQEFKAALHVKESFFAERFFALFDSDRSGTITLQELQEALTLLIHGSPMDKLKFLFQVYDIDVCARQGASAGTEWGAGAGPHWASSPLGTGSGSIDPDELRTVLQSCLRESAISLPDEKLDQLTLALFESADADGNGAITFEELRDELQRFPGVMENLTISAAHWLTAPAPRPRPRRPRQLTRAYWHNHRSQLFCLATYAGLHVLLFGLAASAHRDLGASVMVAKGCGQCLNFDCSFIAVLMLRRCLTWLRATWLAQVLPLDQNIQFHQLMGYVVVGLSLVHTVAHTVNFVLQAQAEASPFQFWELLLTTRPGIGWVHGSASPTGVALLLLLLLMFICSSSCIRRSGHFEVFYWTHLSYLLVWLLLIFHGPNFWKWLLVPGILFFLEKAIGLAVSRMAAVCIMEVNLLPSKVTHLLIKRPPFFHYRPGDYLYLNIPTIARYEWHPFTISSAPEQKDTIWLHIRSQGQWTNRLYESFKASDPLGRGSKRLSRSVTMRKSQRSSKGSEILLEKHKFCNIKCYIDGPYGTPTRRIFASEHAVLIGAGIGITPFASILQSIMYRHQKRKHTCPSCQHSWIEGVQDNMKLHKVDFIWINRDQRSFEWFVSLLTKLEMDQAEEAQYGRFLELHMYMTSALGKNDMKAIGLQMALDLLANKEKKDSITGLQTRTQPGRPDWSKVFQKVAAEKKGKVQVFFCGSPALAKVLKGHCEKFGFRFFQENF

[11] = A549 cell viability effects, profiling panel, calcein-AM fluorescence, 48 h, basal (AID 1162); conditions: higher = more signal; also: test concentration not given here
[12] = adipocyte viability effects, profiling panel, cell-based, 3T3-L1 adipocytes, calcein-AM fluorescence, 48 h, basal (AID 1163); conditions: 3T3-L1 adipocytes viability, higher = more signal; also: test concentration not given here
[13] = HepG2 cell viability effects, profiling panel, calcein-AM fluorescence, 48 h, basal (AID 1164); conditions: higher = more signal; also: test concentration not given here
[14] = MM1S cell viability effects, profiling panel, calcein-AM fluorescence, 48 h, basal (AID 1165); conditions: higher = more signal;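 also: viability of MM1S multiple myeloma cells under basal unstimulated conditions; test concentration not given here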
[15] = basal RPMI8226 viability, no added stimulus, profiling panel, cell-based, calcein-AM fluorescence, 48 h, PK04 Diversity Set (AID 1166); conditions: RPMI8226 myeloma viability, higher = more signal;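 also: cells grown under basal conditions without added stimulus; test concentration not given here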
[16] = basal HepG2 mitochondrial membrane potential changes, profiling panel, cell-based, JC-1 fluorescence, 24 h, 100 nL compound (AID 1167); conditions: higher = more signal; also: test concentration not given here
[17] = basal 3T3-L1 adipocyte mitochondrial potential changes, profiling panel, cell-based, JC-1 fluorescence, 3T3-L1 adipocytes, 24 h, 100 nL compound (AID 1168); conditions: JC-1 mitochondrial fluorescence, higher = more signal, called active from +8 up or from −8 down; also: test concentration not given here
[18] = basal RPMI8226 mitochondrial membrane potential changes, profiling panel, cell-based, JC-1 fluorescence, 24 h, 100 nL compound (AID 1169); conditions: RPMI8226 myeloma, JC-1 mitochondrial potential fluorescence, higher = more signal; also: test concentration not given here
[19] = basal MM1S mitochondrial membrane potential changes, profiling panel, cell-based, JC-1 fluorescence, 24 h, 100 nL compound (AID 1170); conditions: higher = more signal; also: test concentration not given here
[20] = A549 lung cancer cell viability effects, profiling panel, resazurin fluorescence, 24 h, PK04 Diversity Set (AID 1171); conditions: higher = more signal, called active from +8 up or from −8 down; also: test concentration not given here

| Structure (SMILES) | z-score [1] | composite z-score [2] | z-score [3] | z-score [4] | z-score [5] | z-score [6] | z-score [7] | z-score [8] | z-score [9] | z-score [10] | z-score [11] | z-score [12] | z-score [13] | z-score [14] | z-score [15] | z-score [16] | z-score [17] | z-score [18] | z-score [19] | z-score [20] |
| --- | --- | --- | --- | --- | --- | --- | --- | --- | --- | --- | --- | --- | --- | --- | --- | --- | --- | --- | --- | --- |
| O=C1C[C@@H](O)[C@@H](O)[C@@H]2[C@@H]3C(=O)N(c4ccc(F)cc4F)C(=O)[C@@H]3CC[C@@H]12 | -0.349 (inactive) | -0.101 | -0.571 (inactive) | -0.0709 (inactive) | -0.659 (inactive) | -0.408 (inactive) | -0.0159 | -2.64 (inactive) | 0.473 (inactive) | -0.457 | -0.294 | -0.0367 | 0.644 | -0.701 | -0.709 | -0.56 | -0.597 (inactive) | -0.28 | 0.959 | 0.824 (inactive) |
| CO[C@H]1COC(=O)[C@@H]2CCCN2C(=O)[C@@H](C)COC(=O)CC=C[C@@H]1C | 0.737 (inactive) | -0.198 | 0.464 (inactive) | 0.279 (inactive) | 0.61 (inactive) | 0.27 (inactive) | -0.552 | -0.281 (inactive) | 0.0546 (inactive) | -0.48 | 0.12 | -0.142 | -0.364 | -0.122 | 0.358 | 0.00983 | -0.418 (inactive) | 0.604 | 0.0689 | 0.314 (inactive) |
| CCOC(=O)[C@H](Cc1ccccc1)NC(=O)CCC1CC(OC(=O)NCCc2ccc(F)cc2)CC2(CCCC(COC(=O)NCC(c3ccccc3)c3ccccc3)O2)O1 (stereo not given in full) | -0.455 (inactive) | -0.144 | 14.2 (active) | 4.68 (inactive) | -0.261 (inactive) | 0.688 (inactive) | -0.058 | 0.0978 (inactive) | -0.136 (inactive) | -0.234 | 0.241 | -0.351 | -1.03 | -3.42 | -3.75 | 0.368 | -0.88 (inactive) | -1 | -2.12 | 0.919 (inactive) |
| O=C1[C@H]2[C@H]3[C@H](O)[C@H](O)CC(=NO[C@@H]4O[C@H](CO)[C@@H](O)[C@H](O)[C@H]4O)[C@@H]3CC[C@H]2C(=O)N1c1ccc(F)cc1F | 0.178 (inactive) | -0.0145 | -0.219 (inactive) | 0.363 (inactive) | -0.444 (inactive) | 0.205 (inactive) | -0.709 | 0.455 (inactive) | 0.199 (inactive) | -0.606 | -0.234 | 0.269 | -0.87 | 0.506 | -0.165 | 0.717 | 0.738 (inactive) | -0.079 | 0.256 | -0.126 (inactive) |
| CCc1cc2c(nc1CC)CCN(CCC(C)=NOC(C)CN1CCCc3nc(C)c(C)cc31)C2 (stereo not given) | -1.97 (inactive) | 0.876 | 2.25 (inactive) | -0.0243 (inactive) | 0.0813 (inactive) | 0.146 (inactive) | -1.08 | -1.41 (inactive) | -0.293 (inactive) | -1.86 | 0.566 | -0.326 | 0.595 | -2.4 | -0.305 | 1.31 | -0.415 (inactive) | -0.668 | -0.342 | 0.103 (inactive) |
| C=CC[C@]1(C(=O)NCc2ccccc2)N=C(c2ccc(OCCCO)cc2)O[C@H]1c1ccccc1 | -0.0491 (inactive) | 0.398 | 14.6 (active) | 1.83 (inactive) | 0.668 (inactive) | 1.26 (inactive) | -0.0429 | -2.86 (inactive) | -0.495 (inactive) | -1.96 | -1.38 | 0.43 | -1.98 | -2.75 | -3.75 | -0.022 | -0.18 (inactive) | -1.31 | -0.988 | 0.953 (inactive) |
| CC(C)OC(=O)C=C1C[C@@H](c2ccc(C#N)cc2)O[C@@H](c2ccc(C#N)cc2)O1 | 0.197 (inactive) | 0.474 | 8.57 (active) | 0.848 (inactive) | 0.78 (inactive) | 0.439 (inactive) | -0.342 | -0.669 (inactive) | -1.02 (inactive) | -0.607 | -0.301 | 0.538 | -0.0099 | -2.29 | -0.69 | -1.06 | -0.195 (inactive) | -0.462 | -2.22 | 0.199 (inactive) |
| CC=CC1=C(CO)[C@H](O)[C@H]2O[C@H]2[C@H]1O | -0.147 (inactive) | -0.45 | -0.528 (inactive) | -0.52 (inactive) | -0.382 (inactive) | -0.342 (inactive) | 0.318 | 1.94 (inactive) | -1.82 (inactive) | -0.768 | -0.286 | 0.292 | -0.408 | 0.0314 | -0.054 | -0.722 | 0.382 (inactive) | 0.635 | 0.677 | -0.482 (inactive) |
| COC(=O)C1=C(C)N(Cc2ccccc2)[C@]23O[C@](C(=O)OC)(C(=O)N2[C@@H]1c1ccccc1)[C@H]1CCOC(=O)[C@H]13 | -0.238 (inactive) | -0.0984 | 0.951 (inactive) | -0.0468 (inactive) | 1.3 (inactive) | 0.443 (inactive) | -0.537 | 0.902 (inactive) | 0.805 (inactive) | 1.06 | 0.589 | 0.109 | -0.21 | 0.0449 | -0.808 | 0.74 | 0.642 (inactive) | -0.139 | -0.0135 | 0.516 (inactive) |
